# Rows were chosen to be rich in hits. Some 10% of all compounds tested hit in one or more screens of this group.
# FLuc inh-1: blocks purified firefly luciferase enzyme activity | P08659 | Potency, µM (doses to about 115 µM), hits mostly inhibitors | 2.5% of 76,000 active | purified P. pyralis luciferase, luminescence, biochemical; also: % is scaled to controls: 0 for no effect and ±100 for the full control effect; nearly all actives have a fitted effect of over 65% in size
#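 Biochemical qHTS: compound (6-point titration) added to 10uM D-luciferin plus 10uM ATP in Tris acetate pH 7.5 buffer with Mg, Tween-20 and BSA, then purified enzyme at 10nM; light output imaged.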
# NPR1 antag: blocks ANP-stimulated signaling of human Npr1 receptor | 1.6% of 76,000 active | HEK293 hNpr1 GloSensor cGMP, ANP-stimulated luminescence | P16066 | Potency, µM (doses to about 46.3 µM), for the others: at the top dose activity change, negative = inhibition, most hits filed as inhibitors | AID 1347048; calls by dose curve; also: % is scaled to controls: 0 for no effect and ±100 for the full control effect; nearly all actives have a fitted effect of over 60% in size
#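 HEK293 cells stably expressing human Npr1 and cGMP GloSensor pGS-40F, loaded 2 h with 2% GloSensor reagent, given compound 30 min at room temperature. Luminescence read before and 20 min after 0.1 nM hNppA.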
# HEK293 tox: kills HEK 293 cells; HEK 293 viability, ATP luminescence (CellTiter-Glo), 48-72 h; Potency, µM (top dose mostly 115 µM), inactives show at the top dose activity change, negative = cytotoxicity, most hits filed as inhibitors; 6.6% of 94,000 active; AID 1345083; also: % is scaled to controls: 0 for no effect and ±100 for the full control effect; nearly all actives have a fitted effect of over 60% in size
#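 ATP-coupled CellTiter-Glo luminescence served as viability read-out, recorded 10 min after reagent addition at room temperature. HEK 293 cells, 250 cells/well, had been incubated with pintool-transferred compound for 48 or 72 hr at 37 degree Celsius.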
# GPT2 inhibitor: GPT2 alanine aminotransferase inhibition. AID 1671188. Potency, µM (highest dose often 57.7 µM), for the others: top-dose activity change, negative = inhibition, hits mostly inhibitors. Recombinant GPT2, coupled pyruvate oxidase/HRP Amplex Red fluorescence. 0.25% of 100,000 active; also: % is scaled to controls: 0 for no effect and ±100 for the full control effect; nearly all actives have a fitted effect of over 60% in size
# Target sequence (Q8TD30 whole entry, looked up): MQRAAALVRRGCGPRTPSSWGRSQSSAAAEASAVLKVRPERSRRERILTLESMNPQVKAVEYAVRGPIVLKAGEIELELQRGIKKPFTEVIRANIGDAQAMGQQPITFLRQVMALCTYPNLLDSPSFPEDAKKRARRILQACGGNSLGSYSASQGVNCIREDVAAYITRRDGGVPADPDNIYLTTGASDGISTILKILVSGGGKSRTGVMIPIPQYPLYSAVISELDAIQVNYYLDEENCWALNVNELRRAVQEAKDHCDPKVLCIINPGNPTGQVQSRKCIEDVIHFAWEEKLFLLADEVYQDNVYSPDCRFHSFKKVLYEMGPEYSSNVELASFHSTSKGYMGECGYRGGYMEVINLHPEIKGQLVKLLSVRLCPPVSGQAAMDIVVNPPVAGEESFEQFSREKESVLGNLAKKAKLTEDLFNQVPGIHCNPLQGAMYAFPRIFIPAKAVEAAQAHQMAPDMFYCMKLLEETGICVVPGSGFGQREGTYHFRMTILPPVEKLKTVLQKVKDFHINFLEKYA
#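 Inhibition is scored from Amplex Red fluorescence generated when pyruvate oxidase and HRP act on pyruvate released by GPT2. Reactions contain 10ng/uL enzyme, 250uM a-KG and 2mM L-alanine and run 30 min at room temperature.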
# 3T3 cytotox: cytotoxic compounds in NIH 3T3 cells; Potency, µM (highest dose often 96.7 µM), for the others: at the top dose activity change, negative = cytotoxicity, hits mostly inhibitors; NIH 3T3 viability, CellTiter-Glo ATP luminescence, 48-72 h; AID 1345082; 4.3% of 94,000 active; also: % is scaled to controls: 0 for no effect and ±100 for the full control effect; nearly all actives have a fitted effect of over 55% in size
#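 First NIH 3T3 cells are plated at 400 cells/well; next compound is pinned in; then plates incubate 48 or 72 hr at 37 °C; finally CellTiter-Glo is added and luminescence read after 10 min.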
# FLuc SDR -ATP: firefly luciferase binding stabilization, ATP absent; shares compounds with FLuc inh-1; Purified FLuc-C-HiBiT, Nano-Glo HiBiT luminescence, no ATP; Potency, µM (doses to about 32.7 µM), for the others: at the highest dose activation (signal gain), usual class: activators; 7.8% of 1,300 active; AID 1963318; also: nearly all actives have a fitted effect of over 55% in size
# FLuc SDR ATP: firefly luciferase binding stabilization, ATP added; AID 1963319; Potency, µM (series often up to 32.7 µM), for the others: at the top dose activation (gain of signal), hits mostly activators; 8.7% of 1,300 active; shares compounds with FLuc inh-1; purified FLuc-C-HiBiT + ATP, HiBiT complementation luminescence;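 also: signal reports ligand binding via conformational change of the enzyme rather than luciferase catalysis; % of control where 0% means no effect; nearly all actives have a fitted effect of over 55% in size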
# FLuc inh-2: inhibitors of firefly luciferase enzymatic activity. shares compounds with FLuc inh-1. purified FLuc-C-HiBiT enzyme, luciferin luminescence. Potency, µM (highest dose often 32.7 µM), inactives show top-dose activity change, negative = inhibition, usual class: inhibitors. 42% of 1,300 active. AID 1963320; also: % is scaled to controls: 0 for no effect and ±100 for the full control effect; nearly all actives have a fitted effect of over 70% in size
# Numbers without * were called inactive; i = inactive; ? = inconclusive; . = no result given; [ ] = another dose, or the depositor's remark. Unless noted, calls follow the shape of the dose curve; as a rule, active = well fitted curve in the direction sought with a large enough effect; inconclusive = small, poorly fitted or top-dose-only effect, or another doubt; inactive = no such curve, though single readings can be large; an effect the other way counts as inactive or inconclusive. Potency is read from the fitted curve at half-maximal effect.
SMILES,FLuc inh-1,NPR1 antag,HEK293 tox,GPT2 inhibitor,3T3 cytotox,FLuc SDR -ATP,FLuc SDR ATP,FLuc inh-2
O=C1CCN(C(=O)c2ccco2)CCCC(c2nc(-c3ccccc3)no2)CCN1 (stereo not drawn),28µM*,-5%,-28%,i,-5%,.,.,.
CNC(=O)c1cccc(-c2cnc(Nc3ccc(Cl)cn3)c3c2CCO3)c1,3.2µM*,?,?,1%[88.5 µM],?,18%[49.3 µM],17%[49.3 µM],?
CC(C)c1nc2c(c(-c3ccc(O)cc3)n1)CN(Cc1ccccc1)CC2,i,2%,?,-8%,-26%,11%,7%,-5%
CCOc1cccc2cc(-c3nc4ccc(C(=O)O)cc4[nH]3)c(=O)oc12,.,.,.,.,.,?,0.16µM*,0.16µM*
c1ccc(CN2CC[C@H](c3nc4ccccc4o3)C2)nc1,i,-7%[70.6 µM],-13%[230 µM],?,?,.,.,.
CCCCCSc1nnc(-c2ccc(Br)cc2)o1,.,.,.,.,.,11%,9%,-6%
COc1cccc2cc(C(=O)Nc3ccc(C)cc3)c(=O)oc12,.,.,.,.,.,28%,20%,?
COC(=O)[C@@H]1Cc2c([nH]c3ccccc23)[C@H]2C[C@@H](NCCc3cnc[nH]3)C[C@@H](c3cccc(Cl)c3)N21,i,0%,28µM*,-4%,?,.,.,.
O=C(c1ccncc1)N1CCC(Oc2ccc(-c3noc(-c4ccccc4)n3)cc2)C1 (stereo not drawn),14µM*,14µM*,?,i,?,16%,14%,?
CCc1ccccc1NC(=O)c1nnn(-c2ccc(F)cc2)c1C,.,.,.,.,.,30%,19%,?
Cc1ccc([S+](=O)([O-])N2CCCC2C(=O)N2CCC(N3CCCC3=O)CC2)cc1 (stereo not drawn),.,.,-1%,i,-16%,.,.,.
CCCc1nnc(C[C@@H]2C[C@@H](C(C)C)[C@H](CN3CCC(O)CC3)C=C2C)o1,i,3%[70.6 µM],4%[172 µM],i,-1%[174 µM],.,.,.
CN1CCCCCCN(S(=O)(=O)c2cccc(F)c2)[C@H]2CCC[C@H]2C1=O,i,-8%,-27%,i,?,.,.,.
COC(=O)c1cccc(-c2noc(-c3ccccc3F)n2)c1,.,.,.,.,.,22%,18%,?
O=C(Nc1ccccc1)N1CCC2(CC1)SCC(=O)N2c1ccccc1,i,0%,-4%,-18%,-10%,.,.,.
NC(=O)C1CCN(c2ncnc3c2cnn3-c2cccc(Cl)c2)CC1,.,.,.,.,.,17%,12%,-18%
O=C(Nc1nc2ccccc2s1)c1ccc2c(c1)OCCN(CCC(F)(F)F)C2,13µM*,?,20µM*,i,?,13%[49.3 µM],10%[49.3 µM],?
O=C(O)c1ccccc1-c1noc(-c2ccccc2F)n1,.,.,.,.,.,27%,?,?
COc1ccc(CN(C(=O)c2cc3ccccc3oc2=O)C2CCS(=O)(=O)C2)cc1OC (stereo not drawn),.,.,.,.,.,20%,?,-17%
O=C(NCCc1ccccc1F)c1nc2sccn2c1Br,1.6µM*,?,?,i,?,24%,?,7µM*
N#Cc1ccc(C(=O)Nc2ccccc2-c2nc3ccccc3s2)c(F)c1,.,.,.,.,.,14%,9%,2%
O=C(Cc1ccccn1)NC1CCN(c2nccc(Nc3ccccc3F)n2)CC1,.,.,-22%,i,?,.,.,.
CC1(C)[C@H](Cc2cc(CCO)on2)C[C@@H]1NCc1cccnc1,i,-1%[70.6 µM],-11%[172 µM],i,-28%[174 µM],.,.,.
Cn1nc(C2CCCC2)cc1NC(=O)c1ccccc1,.,.,i,i,-10%[138 µM],.,.,.
